Assay outcomes (PubChem BioAssay)
Rows were chosen to be rich in hits. Some 0.87% of all compounds tested hit in one or more screens of this group.
rat GALR2 ag: activates the rat galanin receptor 2; O08726; activation, % at 10 µM; cell-based GALR2 agonist screen; 16,000 tested, 0.5% active; in the data active = activation above about 15%
PME-1 Maybridge: PME-1 (human) inhibition, Maybridge primary screen; Q9Y570; recombinant PME-1, FP-Rh probe fluorescence polarization; inhibition, % at 9 µM; 16,000 tested, 0.5% active; AID 2291; in the data active = inhibition above about 30%
Target sequence (Q9Y570 whole entry, looked up): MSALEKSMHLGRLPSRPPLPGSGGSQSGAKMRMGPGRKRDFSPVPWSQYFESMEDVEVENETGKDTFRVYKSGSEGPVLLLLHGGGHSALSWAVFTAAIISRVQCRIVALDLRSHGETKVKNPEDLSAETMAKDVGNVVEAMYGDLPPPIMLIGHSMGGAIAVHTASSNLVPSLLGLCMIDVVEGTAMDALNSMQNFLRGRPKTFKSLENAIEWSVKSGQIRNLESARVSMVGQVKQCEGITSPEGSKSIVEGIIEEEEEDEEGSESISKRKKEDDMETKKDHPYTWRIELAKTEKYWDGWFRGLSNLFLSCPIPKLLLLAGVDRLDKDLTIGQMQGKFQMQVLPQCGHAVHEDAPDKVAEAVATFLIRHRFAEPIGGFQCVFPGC
The depositor's hits bear a star.

SMILES | rat GALR2 ag | PME-1 Maybridge
CC(C)CC1(C)NC(=O)N(c2ccccc2)N1 (configuration not stated) | -7 | -4
FC(F)(F)c1ccc(OCc2ccccc2)cc1 | -3 | -4
Cc1oc(-c2ccccc2)cc1C(=O)N1CCN(c2ncc(C(F)(F)F)cc2Cl)CC1 | -9 | -2
O=[N+]([O-])c1cccc(-c2ccc(/C=N/NC(=S)NCc3ccco3)o2)c1 | -7 | 36*
CC(C)(O)C#Cc1ccc(/C=N/O)cc1 | -8 | -4
N#C/C(=C\c1ccc(N2CCOCC2)cc1)c1ccc([N+](=O)[O-])cc1 | -8 | 0
N#C/C(=C\c1ccc(Cl)c(Cl)c1)c1ccc(NC(N)=O)cc1 | 135* | -4
CC(=O)Nc1ccc(Oc2c(F)c(F)c(Oc3ccc(NC(C)=O)cc3)c(F)c2F)cc1 | -9 | 0
CC(C)(O)C#Cc1ccccn1 | 27* | 0
N/C(=N\OC(=O)c1ccccc1)c1csc(-c2cccnc2)n1 | -2 | -3
O=[N+]([O-])c1cc(Cl)ccc1Sc1ccccc1NS(=O)(=O)c1ccc(F)cc1 | -9 | 63*
O=C(Sc1ccccc1)c1cccc(=O)o1 | -6 | 5
CN(C)c1cc(Cl)cc(Cl)c1 | -5 | 0
CCSC(SCC)[C@H](OC(C)=O)[C@@H](OC(C)=O)[C@@H](OC(C)=O)[C@@H](COC(C)=O)OC(C)=O | -5 | 0
O=C(COc1ccccc1OC(=O)c1ccc(Cl)cc1)NCc1ccccc1Cl | -8 | 3
CCOC(=O)c1csc(N/N=C2\CCc3ccccc32)n1 | -7 | 61*
Cc1ccc(Oc2ncccc2C2=N/C(=C\N(C)C)C(=O)O2)cc1 | 0 | 3
Clc1cc(CSc2ccccc2C2=NCCCN2)c(Cl)s1 | -2 | 3
Cc1ccc(NC(=O)C(=O)N/N=C/c2ccc3c(c2)OCO3)cc1C | -9 | -5
O=S(=O)(c1cc(C(F)(F)F)cc(C(F)(F)F)c1)n1cc2c(n1)CCOC2 | 1 | 6
O=C(CSc1c(F)c(F)c(F)c(F)c1F)Nc1ccc(C2SCCS2)cc1 | -5 | 147*
O=c1c(C=Nc2ccccc2)c(Nc2ccccc2)[nH]n1-c1ccccc1 | -11 | 84*
OC(COc1ccc(C23CC4CC(CC(C4)C2)C3)cc1)CN1CCCCC1 (configuration not stated) | 27* | 2
CC(C)(C)C(C)(C#N)Nc1ccc(Cl)cc1 (configuration not stated) | 45* | 3
O=C(OC1CSc2nc3ccccc3n2C1)c1ccc([N+](=O)[O-])o1 (configuration not stated) | -7 | 8
SMILES | rat GALR2 ag | PME-1 Maybridge
Cc1cc(C)n(-c2ncnc3c2nnn3Cc2ccccc2Cl)n1 | -3 | 1
O=C(COc1ccc(C2SCCS2)cc1)Nc1cc(Cl)cc(Cl)c1 | -7 | 124*
CSc1nc(N)nc(-c2cccs2)c1C#N | -4 | -6
COc1ccc(/C(C#N)=C/c2cnc(-c3ccccc3)[nH]2)cc1 | -4 | 50*
CSc1sc(C2=NNC(O)(C(F)(F)F)C2)c2c1C(=O)CCC2(C)C (configuration not stated) | -4 | 36*
Cc1c(Cc2c(Cl)cccc2Cl)c(=O)oc2cc(O)ccc12 | -9 | 33*
O=[N+]([O-])c1cc(Br)c(Oc2cncc(Cl)c2)cc1Oc1cncc(Cl)c1 | -10 | 52*
CCOc1ncnc2c1nnn2Cc1ccccc1Cl | 20* | -1
CCOC(=O)Cn1c(=O)c(-c2nc(-c3ccc(Cl)cc3)cs2)cn(C(C)C)c1=O | 16* | 0
O=[N+]([O-])c1ccc(-c2ccc(/C=N/NC(=S)Nc3cccc(F)c3)o2)cc1 | -21 | -7
O=C1c2cccc3c([N+](=O)[O-])ccc(c23)C(=O)N1Cc1cccnc1 | -8 | 33*
CNC(=O)N/N=C/c1c(-c2c(Cl)cccc2Cl)noc1C | -8 | -4
C#Cc1cccc(NC(=S)NNC(=S)Nc2cccc(C#C)c2)c1 | -7 | 4
O=C(NCc1ncc(C(F)(F)F)cc1Cl)Nc1ccc(Cl)cc1 | -8 | 4
O=C1c2cccc3c([N+](=O)[O-])ccc(c23)C(=O)N1NCCO | -10 | 18
CCOC(=O)c1csc(Nc2ccncc2)n1 | -5 | 1
CC(C)Nc1c(-c2ccccc2)oc2ccc(C(=O)O)cc2c1=O | 28* | 2
COc1ccc(/C=C2/N=C(c3ccccc3)NN(Cc3ccccc3)C2=O)cc1 | -7 | 1
COc1ccc(-c2cc(C(F)(F)F)n3nc(-c4ccco4)cc3n2)cc1OC | 27* | -14
O=C(OCc1ccc(Oc2ccc(Cl)cc2Cl)c([N+](=O)[O-])c1)c1ccc([N+](=O)[O-])o1 | -3 | 0
CCOC(=O)c1c(C)csc1NC(=O)Nc1c(Cl)cccc1Cl | -6 | 3
C/C(=N\N=C(/C)c1cccc([N+](=O)[O-])c1)c1cccc([N+](=O)[O-])c1 | 6 | -5
Cc1cc(C)cc(NC(=O)Nc2ccc(CC#N)cc2)c1 | -7 | -4
Oc1c(Cl)c2nc3ccccc3nc2c2ccccc12 | -12 | 21
O=C(Cc1ccccc1Cl)N/N=C(/C(=O)O)c1ccccc1 | -7 | 38*
SMILES | rat GALR2 ag | PME-1 Maybridge
CSc1nc(-c2cccs2)cc(C(F)(F)F)c1C#N | 31* | -3
CN1C2CCC1CC(NC(=O)CSCc1ccc(Cl)cc1Cl)C2 (configuration not stated) | 51* | 9
CCCCCCNC(=O)OCCCCCCNC(=O)OC1CCNCC1 | -4 | 4
CCOC(=O)c1c(NC(=S)Nc2cc(C)nn2-c2ccccc2)sc(C)c1C | -9 | 2
O=C(CSc1ccc(F)cc1)N1CCN(c2ccccc2)CC1 | -6 | 4
Nc1ccccc1Sc1ccc(Cl)cc1[N+](=O)[O-] | -8 | 4
CC(=O)Nc1ccc(OC(F)(F)F)cc1Cl | -3 | -1
CC(Oc1ccc2oc3ccccc3c(=O)c2c1)C(=O)O (configuration not stated) | 0 | 2
Cc1nccc(-c2cccc(NN=C(C#N)C#N)c2)n1 | -9 | 0
Cc1onc(-c2ccccc2)c1-c1csc(-c2ccno2)n1 | -4 | 5
CN1C2CCC1CC(NC(=O)CS(=O)(=O)c1ccc(F)cc1F)C2 (configuration not stated) | -7 | 2
CCOC(=O)CSc1ccc(S(N)(=O)=O)cc1[N+](=O)[O-] | -4 | 6
N#Cc1c(C(F)(F)F)c([N+](=O)[O-])c(-c2cccc([N+](=O)[O-])c2)[nH]c1=O | 25* | 4
CC(C)S(=O)(=O)/C(C#N)=C/Nc1ccc(Cl)cc1 | 1 | 1
CS(=O)(=O)O[C@@H]1C(=O)c2ccccc2O[C@H]1c1ccc(Br)cc1 | -8 | 7
O=c1c2ccccc2oc2cc(O)ccc12 | -3 | 6
O=C(O)c1nccnc1C(=O)NCc1csc(-c2cccs2)n1 | -5 | -3
Cc1ccc(C)n1-c1ccc(C(=O)NNC(=O)COc2ccccc2)cc1 | -7 | -6
COc1ncc(C#N)c(N)n1 | -5 | 7
Cn1sc(=O)c2cc(S(=O)(=O)Nc3ccccc3N3CCCCC3)ccc21 | 16* | 24
COc1ccc(OS(=O)(=O)c2ccc(-c3cc(C(F)(F)F)on3)s2)cc1 | -10 | -20
Nc1cc(Cl)c(S(N)(=O)=O)cc1S(=O)(=O)NCc1ccccc1 | -5 | 7
O=[N+]([O-])c1ccc(C(N2CCOCC2)N2CCOCC2)cc1 | -4 | 3
CN(C)/C=C(\C#N)C(=O)Nc1ccc(F)c(Cl)c1 | -5 | 0
CC1(C)N=c2ccc([N+](=O)[O-])cc2=N1 | -6 | 38*
NNC(=O)c1cc2cc(F)ccc2[nH]1 | -1 | 0
